This passage reports composite z-score results from PubChem BioAssay.

For this assay, the system named is Neuregulin-1 EGF-like domain. The experiment in a line: small molecules binding NRG1 EGF domain – biochemical, small-molecule microarray, 635 nm fluorescence, primary screen (AID 1081).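 Further: binding of the protein to compounds printed on small-molecule microarray slides.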 The following applies: higher = more signal.
`C=C(/C(=C/C[C@H](OC(C)=O)c1ccccc1OCCO)c1cc(C(=O)OC)ccc1OC)C(C)C` returned a composite z-score of 1.09.

The compound `C[N+](C)(C)CCCC[C@@H]1NC(=O)[C@H]2C[C@@H](C(=O)NCCCCCCN)[C@@H](c3ccc(O)cc3)N2C1=O` had a composite z-score of 1.09.

With `COc1ccccc1CN1C(=O)c2ccccc2[C@](Cc2ccccc2I)(C(=O)NCC(F)(F)F)[C@@H]1c1ccc(CO)cc1`, the composite z-score was determined as 1.36.

On to `O=C(NCc1ccccc1)[C@@H]1c2ccccc2C(=O)N(Cc2ccccc2C(F)(F)F)[C@H]1c1ccc(CO)cc1`, for which the composite z-score came to 1.25.

`COC(=O)[C@H](Cc1ccccc1)N1CC(/C=C/C2CC2)=C[C@H]1[C@H](O)Cc1ccccc1` registered a composite z-score of 1.01.

In the case of `CCOC(=O)C1=CC[C@@H](c2ccc(OCc3ccccc3)c(OC)c2)N(S(=O)(=O)c2ccc(C)cc2)[C@H]1c1ccc(SC)cc1`, the composite z-score was 1.11.

In the case of `COc1cccc(/C=C/C=O)c1`, the composite z-score is -0.443.

`CC(=O)NCCCC[C@@H]1NC(=O)[C@H]2C[C@@H](C(=O)NCCCC[N+](C)(C)C)[C@@H](c3cccc(OCCO)c3)N2C1=O`: the composite z-score worked out at 1.14.

The compound `O=C1C2C=CC(C(O)c3ccccc3)N(Nc3ccccc3F)C2C(=O)N1c1ccccc1` (stereo not given) displayed a composite z-score of 0.834.

Consider `CCOC(=O)C[C@H]1[C@H](OC(=O)c2ccccc2-c2ccccc2)[C@@H](NC(=O)c2ccc(-c3ccccc3)cc2)c2cc(OCCCO)ccc2N1C(=O)c1ccc2ccccc2n1`, for which the composite z-score is 0.849.

`CO[C@]12C=C(Br)[C@@H](C[C@@H]1c1cccc(C)c1)[C@@]1(CO1)C2=O` gave a composite z-score of 0.0046.

In the case of `[N-]=[N+]=Nc1ccccc1[C@@H]1OC(c2ccc(OCCCO)cc2)=N[C@]1(Cc1ccccc1)C(=O)NCC(O)CO` (stereo not given in full), the composite z-score was found to be 1.06.

Turning to `COc1ccc([Si](C)(C)[C@@H]2[C@@H](CCn3cc([C@H](O)c4ccccc4)nn3)O[C@]3(C(=O)N(Cc4ccc(N5CCC5=O)cc4)c4ccccc43)[C@H]2C)cc1`, the composite z-score was 0.142.

`C=CCC(OC(C)=O)[C@@H]1[C@@H](N(Cc2ccc(-c3cccc(C(F)(F)F)c3)o2)C(=O)c2ccc(C)cc2)c2cc(OCCCO)ccc2N1C(=O)c1ccc2ccccc2c1` (stereo not given in full) returned a composite z-score of 0.273.

Compound `C=CCC(OC(C)=O)[C@@H]1[C@@H](N(Cc2cccc3ccccc23)C(=O)Cc2ccc(F)cc2)c2cc(OCCCO)ccc2N1C(=O)c1ccc2ccccc2n1` (stereo not given in full) returned a composite z-score of -0.429.

The compound `C[C@H]1NC(=O)[C@@]23C(=O)N[C@@H](Cc4ccccc4)C2[C@H](C)[C@@]2(C)O[C@H]2C3/C=C/C/C=C\CNC(=O)[C@H](Cc2ccccc2)NC1=O` (stereo not given in full) displayed a composite z-score of 1.11.

Regarding `CCCCCCCCCCC(O)C1C=CC2C(=O)N(C)C(=O)C2N1Nc1ccc([N+](=O)[O-])cc1[N+](=O)[O-]` (stereo not given), the composite z-score was found to be 0.975.

The compound `NCCCCCCNC(=O)[C@@H]1C[C@@H]2C(=O)N[C@@H](CCCCN)C(=O)N2[C@@H]1c1cccc(OCCO)c1` showed a composite z-score of 1.2.

In the case of `N#Cc1ccc(C(O)C2C=CC3C(=O)N(c4ccccc4)C(=O)C3N2Nc2ccccc2)cc1` (stereo not given), the composite z-score worked out at 1.08.

Take `CC1=C([C@H](O)CCc2ccccc2)[C@H](CO)[C@@H]2C(=O)N(C)C(=O)[C@@H]2C1`: the composite z-score turned out to be 0.493.

For the compound `CCOC(=O)C1=CC[C@@H](c2cccc(Cl)c2)N(S(=O)(=O)c2ccc(C)cc2)C1`, the composite z-score came out at 1.2.

The compound `COCCOC(=O)N1C(=O)[C@@]2(c3cc(C#Cc4ccc(OC)cc4)ccc31)[C@H](C(=O)Nc1nc3ccccc3s1)[C@H]1C(=O)O[C@H](c3ccccc3)[C@H](c3ccccc3)N1[C@@H]2c1ccc(O)cc1` displayed a composite z-score of 1.22.

Regarding `COc1ccc(C#Cc2ccc3c(c2)[C@]2(C(=O)N3)[C@H](c3ccc(O)cc3)N3[C@H](c4ccccc4)[C@H](c4ccccc4)OC(=O)[C@H]3[C@@H]2C(=O)O)cc1`, the composite z-score is 1.13.

Compound `CC(C)C[C@@H]1NC(=O)[C@@H]2C[C@H](C(=O)NCCCCCN)[C@H](c3ccc(O)cc3)N2C1=O` came in with a composite z-score of 1.3.

The compound `CN1C(=O)C2C=CC(C(O)c3ccc(F)cc3)N(Nc3ccccc3)C2C1=O` (stereo not given) came in with a composite z-score of 1.34.

For the compound `CCC[C@@H]1C[C@@]1(CCC)[C@@H](NC(=O)OCc1ccccc1)c1ccc(-c2ccccc2)cc1`, the composite z-score is -0.76.

In the case of `COc1ccc(NC(=O)O[C@H]2[C@H](OC(=O)Nc3ccccc3)[C@H](OC(=O)Nc3ccccc3)[C@@H](OC)O[C@@H]2CO)cc1`, the composite z-score is 1.25.

In turn, `CC(C)[Si](C#C[Si](C(C)C)(C(C)C)C(C)C)(O[C@H](C)c1cn([C@H](CO)Cc2ccccc2)nn1)C(C)C` displayed a composite z-score of 0.432.

Take `[N-]=[N+]=NCc1ccccc1[C@@H]1OC(c2ccc(OCCCO)cc2)=N[C@]1(CCS(=O)(=O)c1ccccc1)C(=O)NCC(O)CO` (stereo not given in full): the composite z-score is 1.23.

In the case of `CCC(CC)C(O)C1C=CC2C(=O)N(c3ccccc3)C(=O)C2N1Nc1ccc(C(C)C)cc1` (stereo not given), the composite z-score was determined as 1.28.

Turning to `C=C(C)C1CCC(C(O)C2C=CC3C(=O)N(C)C(=O)C3N2N2CCCCC2)CC1` (stereo not given), the composite z-score worked out at 1.24.

`O=C1NC(=O)C2C1C=CC(C(O)c1cccc3ccccc13)N2Nc1ccc(Cl)cc1Cl` (stereo not given) registered a composite z-score of 1.

Compound `C=CCOC(=O)[C@H]1[C@@H]2C(=O)O[C@@H](c3ccccc3)[C@@H](c3ccccc3)N2[C@@H](c2ccc(OCCOC(=O)[C@@H]3C[C@@H]4C(=O)N[C@@H](CCCCN(C)C)C(=O)N4[C@@H]3c3ccc(O)cc3)cc2)[C@]12C(=O)Nc1ccccc12` gave a composite z-score of 1.26.

For `CCOC(=O)C1=CC[C@@H](c2ccccc2C(F)(F)F)N(S(=O)(=O)c2ccc(C)cc2)[C@H]1c1ccc(C#N)cc1`, the composite z-score was found to be 1.25.

`CCCNC(=O)[C@@H]1c2ccccc2C(=O)N(C(C)C)[C@H]1c1ccc(CO)cc1` showed a composite z-score of 1.2.
